Source: PubChem BioAssay AID1259343 (VanderVen Lab, College of Veterinary Medicine, Cornell …, 2017)
Hit rate of the full screen: of about 6,200 compounds, about 2,900 (47%) were called active. So high a share suggests a set chosen from earlier hits. This is one part of the list. Values without a mark were called inactive. No stated cut-off is given here; in the data, active means inhibition above about 50%; inactive means the rest.

Assay: Mycobacterium tuberculosis growth inhibition, primary screen (AID 1259343)
Conditions: inhibition: at 10 µM, stronger effect = higher value; outcome: 10 uM
With O=C(CC1C[C@@H]2CC[C@H]1C2)N1CCc2c(cnn2-c2ccccn2)C1 (stereo not given in full) the inhibition was 49.8%. For CN(Cc1cccc(Cn2cccn2)c1)Cc1cc(-c2ccccc2)no1, the inhibition was 61.2% (active). With O=C(c1ccc(-c2ccccc2)cc1)C1CCCN(C(=O)c2ccc3nccnc3c2)C1 (stereo not given) the inhibition was 18.2%. With O=C(COC(=O)c1cc2c(s1)CCC2)NCCN1C(=O)CSC1=O the inhibition was 71.9% (active). Compound COc1ccc(C(=O)NCCCn2cccn2)cc1OC1CCN(C(C)=O)CC1 has an inhibition of 17.6%. Cc1sc2ncnc(N(C)Cc3nc(C4CC4)no3)c2c1C gave an inhibition of -15.9%. With Fc1ccc(-c2c[nH]c(=S)[nH]2)cc1 the inhibition was 90.2% (active). For O=S(=O)(Cc1ccccc1)c1nnnn1-c1ccccc1, the inhibition was 101% (active). For Cc1ccn2c(=O)nc(SCc3ccc(C(F)(F)F)cc3)nc2c1, the inhibition was 22.7%. Work on O=S(=O)(/C=C/c1ccccc1)NCCc1cccc2ccccc12 yielded an inhibition of 6.24%. In the case of Fc1cccc(Oc2ccc3c(C4CC4)noc3n2)c1, the inhibition is reported as 69.2% (active). O=C(CCCc1cccs1)N1CCN(c2ccccc2O)CC1 showed an inhibition of 13%. Work on CCOC(=O)Cn1c(=NC(=O)c2ccccc2[N+](=O)[O-])sc2cc(C(C)C)ccc21 yielded an inhibition of 3.22%. Compound CCCc1nnc(NC(=O)CC(=O)Nc2ccccc2C(=O)O)s1 has an inhibition of 9.89%. For O=C(Nc1ccc(I)cc1)Nc1ccc(Cl)c(Cl)c1, the inhibition was -0.68%. Work on CNC(=O)c1cnc(/C=C/C2=Cc3cc(Cl)ccc3OC2)s1 yielded an inhibition of 11.2%. For O=C(O)COc1c(I)cc(Cl)c2cccnc12, the inhibition was 94.3% (active). In the case of CC(NC(=O)c1ccccc1F)c1ccc2c(c1)OCCO2 (stereo not given), the inhibition is reported as 36.9%. CC1=C(C(=O)OCCOc2ccccc2)C(c2ccccc2[N+](=O)[O-])NC(=O)N1C (stereo not given) gave an inhibition of -7.53%. CCC1CCc2sc(C(=O)N=c3sccn3C)cc2C1 (stereo not given) showed an inhibition of 37.3%. For O=C(Nc1cccc(Cl)c1)Oc1ccccc1-c1ccccc1, the inhibition was 17.6%. With CC1(c2ccco2)NC(=S)N(c2ccccc2)N1 (stereo not given) the inhibition was 76.4% (active). Compound N#Cc1cccc(COC(=O)CC(NC(N)=O)c2cccs2)c1 (stereo not given) has an inhibition of -9.57%. With O=C(Nc1ccc(-n2cccn2)cc1)C1CCCCN1Cc1cc2ccccc2[nH]1 (stereo not given) the inhibition was 80.4% (active). O=[N+]([O-])c1ccc(NN=C2C3CC4CC2CC(O)(C4)C3)c([N+](=O)[O-])c1 showed an inhibition of 25.5%. For CCCC1CCCN(C(=O)c2cc3ccccc3cc2O)CC1 (stereo not given), the inhibition was 23.5%. With COc1ccc2c(c1)OCC(C(=O)NS(=O)(=O)c1cccs1)C2 (stereo not given) the inhibition was 99.9% (active). With CN(C)c1ccc(C(=C2C=CC(=[N+](C)C)C=C2)c2ccc(N(C)C)cc2)cc1 the inhibition was 59.1% (active). CCCc1ccc(CN2CCN(Cc3cccc(F)c3)CC2)o1 gave an inhibition of 45.4%. For Cc1ccc(C2CC2C(=O)NS(=O)(=O)c2ccc(F)cc2)s1 (stereo not given), the inhibition was -6%. With Cc1ccc(C2=CC(c3ccc(Cl)cc3)n3nnnc3N2)cc1 (stereo not given) the inhibition was 102% (active). For CSCCCNC(=S)Nc1ccc(N2CCOCC2)cc1, the inhibition was 20.7%. In the case of Cn1nnc2c(Nc3ccc(Oc4ccccc4)cc3)ncnc21, the inhibition is reported as 53.9% (active). With CN1CCc2c(sc(NC(=O)c3ccco3)c2-c2nc3ccccc3s2)C1 the inhibition was “inactive”. For C=CCNC(=O)CSc1nnc(-c2cccs2)o1, the inhibition was 99.4% (active). In the case of CCCCCc1ccc(NC(=O)CCN2CCSC2=O)cc1, the inhibition is reported as 99% (active). For O=C(NCc1ccc(F)cc1)c1c(O)nc2sccn2c1=O, the inhibition was 59.5% (active). Compound O=C(O)CCc1nnc(SCc2cccc(Cl)c2)[nH]c1=O has an inhibition of 34.4%. CCN=c1scc(-c2ccc(OC(F)F)cc2)n1N=Cc1ccc2c(c1)OCO2 gave an inhibition of -4.29%. Work on COC(=O)c1ccc(C=CC(=O)c2ccc(OC)cc2)cc1 yielded an inhibition of 47.6%. With CC(C)c1nc(CC(=O)N(C)Cc2ccc(C3CC3C)o2)cs1 (stereo not given) the inhibition was 83.2% (active). In the case of CN(C)CCCNc1cc(C(C)(C)C)nc2c(-c3ccc(Cl)cc3)cnn12, the inhibition is reported as 36.7%. Cc1ccc(NC(=O)NCCc2csc(C(C)C)n2)c(Cl)c1 showed an inhibition of 25.8%. In the case of O=c1ccn(CCOc2cc(Cl)cc(Cl)c2)c(Cl)c1, the inhibition is reported as 53.2% (active). In the case of Cc1nc(CNc2ccc3c(c2)CCN3C(=O)OC(C)(C)C)cs1, the inhibition is reported as 29.2%. Compound Cn1cc(C(=O)Nc2ccc(Oc3cccc(C#N)c3)cc2)ccc1=O has an inhibition of 23.5%. With COc1ccc(C(=O)C=Cc2cccc(O)c2)cc1F the inhibition was 87.2% (active). CC(C)C1=NOC(c2nc(C(C)c3ccccc3)no2)C1 (stereo not given) showed an inhibition of 30.4%. In the case of CC(C)c1cnc(COc2ccc(Br)nc2)o1, the inhibition is reported as 38.6%. With CCOC(=O)Cc1csc(NC(=S)NC(=O)c2cccs2)n1 the inhibition was 88% (active). With COCCCCC(=O)Nc1cc(C(F)(F)F)[nH]n1 the inhibition was 78% (active). In the case of Cc1ccc(-n2nnc(C(=O)OCc3ccccc3C)c2C)cc1, the inhibition is reported as 93.8% (active). Cc1ccc(/C=C/S(=O)(=O)N2CC(C(N)=O)c3ccccc32)cc1 (stereo not given) showed an inhibition of -0.07%. Work on C=CCNC(=S)Nc1ccc(Cl)cc1F yielded an inhibition of 35.1%. For O=C(Nc1ccc(Oc2ccccc2F)cc1)C1CCN(C(=O)c2ccncc2)CC1, the inhibition was 90.8% (active). In the case of CC1COCCN1C(=O)NC(c1cc(F)ccc1F)C1CC1 (stereo not given), the inhibition is reported as -42.7%. With O=C(Nc1ccc(OCc2ccco2)c(Cl)c1)N1CCOCC1 the inhibition was 79% (active). With Cc1cc(NC(=O)COc2ccc(C3=CCN(C(N)=O)CC3)cc2)ccc1Br the inhibition was -21.6%. With CCN(CC)c1ccc(N2C(=O)CNC2=S)cc1 the inhibition was 54.3% (active). Compound Cn1nc(CC(=O)NC2CCC3CCCCC3C2)c2ccccc2c1=O (stereo not given) has an inhibition of 14.5%. In the case of CC(C)NC(=O)Nc1cccc(C(=O)Nc2ccc(C(C)C)cc2)c1, the inhibition is reported as 35.6%. For O=c1c(NCc2ccc(F)cc2)nccn1Cc1ccc(Cl)cc1, the inhibition was 96.5% (active). Oc1ccc(C=Cc2ccncc2)cc1 showed an inhibition of 37.5%. With Cc1ccc(C(C)NC(=O)Nc2ccc(C#N)c(Cl)c2)o1 (stereo not given) the inhibition was 89.3% (active). In the case of Cc1cccc(NC(=O)C2CCN(c3c(F)cc(C#N)cc3F)CC2)n1, the inhibition is reported as 72.7% (active).
